# Activity calls are given as the source filed them.
# Experiments:
# [1] = system: PRMT1 (protein arginine N-methyltransferase 1); test: PRMT1 binders on small-molecule microarrays, primary screen, biochemical, small-molecule microarray, 635 nm fluorescence (AID 1088); conditions: small-molecule microarray binding, higher = more signal;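 also: binding of Prmt1 protein to compounds spotted on small-molecule microarray slides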
# [2] = yeast growth modulation, basal conditions, primary screen, YJM789 clinical isolate, OD600, 24 h (AID 1089);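 also: growth of clinical yeast isolate S. cerevisiae YJM 789 seeded 1000 cells per well; test concentration not given here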; conditions: S. cerevisiae YJM789 growth, higher = more signal, called active from +8 up or from −8 down
# [3] = fission yeast growth modulation, primary screen, strain 972, OD600, 24 h, no modulator (AID 1090);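 also: basal condition with compound alone and no growth modifier present; test concentration not given here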; conditions: S. pombe 972 growth, higher = more signal, called active from +8 up or from −8 down
# [4] = S. cerevisiae growth modulation with rapamycin, primary screen, strain BY4716, OD600, 96 h (AID 1091); conditions: higher = more signal, called active from +8 up or from −8 down; also: test concentration not given here
# [5] = target: Torsin-1A-interacting protein 2 (Homo sapiens) (UniProt Q8NFQ8); test: LULL1 binders on small-molecule microarray, primary screen, cell lysate, human LULL1 lysate, 635/667 nm fluorescence (AID 1092); conditions: hLULL1 lysate binding, 635 nm fluorescence, higher = more signal;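 also: probe is lysate of COS7 cells overexpressing human LULL1; score merges per-feature 667 nm fluorescence with signal-to-noise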
# [6] = E. coli growth modulation, two-sided OD650, primary screen, E. coli filamentation project, strain DRC41, 24 h (AID 1093); conditions: OD650, 24 h, higher = more signal, called active from +8 up or from −8 down;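 also: MC1000 strain lacking acrAB efflux and sulA so SOS filamentation is blocked; test concentration not given here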
# [7] = small-molecule microarray binders of probe aLefty2, primary screen, biochemical, biotinylated probe, 635/667 nm fluorescence (AID 1094); conditions: higher = more signal;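 also: score merges spot fluorescence near 667 nm with spot signal-to-noise ratio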
# [8] = system: Noggin (protein binding on small-molecule microarray); test: Noggin binders on small-molecule microarray, primary screen, biochemical, 635/667 nm fluorescence (AID 1095); conditions: 635 nm fluorescence, higher = more signal;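 also: score merges 667 nm feature fluorescence with signal to noise over triplicate slides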
# [9] = target: Neurogenic locus notch homolog protein 3 (Homo sapiens) (UniProt Q9UM47); test: NOTCH3 binders on small-molecule microarray, primary screen, biochemical, 635/667 nm fluorescence (AID 1096); conditions: NOTCH3 binding, 635 nm fluorescence, higher = more signal
# [10] = small-molecule microarray binders of probe aEGFR, primary screen, biochemical, biotinylated probe, 635/667 nm fluorescence (AID 1097); conditions: higher = more signal;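 also: probe is a biotinylated anti-EGFR antibody binding compounds printed on slides; score combines fluorescence near 667 nm and signal to noise of each spot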
# [11] = system: Plasmodium falciparum Sir2 (PF13_0152, Sir2A); test: pfSir2 binders on small-molecule microarrays, primary screen, biochemical, small-molecule microarray, 635 nm fluorescence (AID 1098); conditions: small-molecule microarray binding, fluorescence 635 nm; higher = more signal;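 also: score merges spot fluorescence intensity with its signal-to-noise ratio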
# [12] = small-molecule microarray binders of probe aDKK1, primary screen, biochemical, biotinylated probe, 635/667 nm fluorescence (AID 1099); conditions: higher = more signal;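 also: score merges 667nm spot fluorescence with signal to noise across triplicate slides; reference of the scale not given here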
# [13] = small-molecule microarray binders of probe aCHRDL2, primary screen, biochemical, biotinylated probe, 635/667 nm fluorescence (AID 1100); conditions: higher = more signal
# [14] = splicing luciferase reporter signal modulators, primary screen, spliceosome inhibition project, cell-based, HEK293, splice +/- reporter (AID 1101); conditions: luminescence, 24 h, higher = more signal, called active from +8 up or from −8 down;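 also: HEK293 cells carrying a splicing-competent luciferase reporter gene; test concentration not given here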
# [15] = target: Fibroblast growth factor 10 (Homo sapiens) (UniProt O15520); test: FGF10 binders on small-molecule microarrays, primary screen, biochemical, small-molecule microarray, 635 nm fluorescence (AID 1102); conditions: FGF10 binding, fluorescence 635 nm, higher = more signal
# [16] = system: glycogen synthase kinase-3 (GSK3A per assay name; protocol says GSK3B); test: GSK3 binders on small-molecule microarrays, primary screen, biochemical, small-molecule microarray, 635 nm fluorescence, GSK3A (AID 1103); conditions: small-molecule microarray binding, fluorescence 635 nm; higher = more signal; also: the record names both GSK3A and GSK3B
# [17] = target: Epidermal growth factor receptor (Homo sapiens) (UniProt P00533); test: EGFR binders on small-molecule microarrays, primary screen, biochemical, small-molecule microarray, 635 nm fluorescence (AID 1104); conditions: EGFR binding, higher = more signal;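 also: score merges 667 nm emission intensity with spot signal to noise over triplicate slides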
# [18] = target: Follistatin-related protein 3 (Homo sapiens) (UniProt O95633); test: FSTL3 binders on small-molecule microarrays, primary screen, biochemical, small-molecule microarray, 635 nm fluorescence (AID 1105); conditions: FSTL3 binding, higher = more signal;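 also: score merges emission near 667 nm and signal to noise per printed spot across three slides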
# [19] = target: Dickkopf-related protein 1 (Homo sapiens) (UniProt O94907); test: DKK1 binders on small-molecule microarrays, primary screen, biochemical, small-molecule microarray, 635 nm fluorescence scan (AID 1106); conditions: DKK1 binding, higher = more signal;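 also: score merges emission near 667 nm with signal to noise over three replicate slides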
# [20] = system: Inhibin beta A chain (activin A); test: INHBA (activin A) binders on microarrays, primary screen, biochemical, small-molecule microarray, 635 nm fluorescence scan (AID 1107); conditions: small-molecule microarray binding, higher = more signal;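 also: mouse activin A protein probed at 4.33 µg/mL on printed slides; score merges bound-protein fluorescence near 667 nm with spot signal-to-noise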
# Chain of Torsin-1A-interacting protein 2 (Homo sapiens) (Q8NFQ8 whole entry, looked up): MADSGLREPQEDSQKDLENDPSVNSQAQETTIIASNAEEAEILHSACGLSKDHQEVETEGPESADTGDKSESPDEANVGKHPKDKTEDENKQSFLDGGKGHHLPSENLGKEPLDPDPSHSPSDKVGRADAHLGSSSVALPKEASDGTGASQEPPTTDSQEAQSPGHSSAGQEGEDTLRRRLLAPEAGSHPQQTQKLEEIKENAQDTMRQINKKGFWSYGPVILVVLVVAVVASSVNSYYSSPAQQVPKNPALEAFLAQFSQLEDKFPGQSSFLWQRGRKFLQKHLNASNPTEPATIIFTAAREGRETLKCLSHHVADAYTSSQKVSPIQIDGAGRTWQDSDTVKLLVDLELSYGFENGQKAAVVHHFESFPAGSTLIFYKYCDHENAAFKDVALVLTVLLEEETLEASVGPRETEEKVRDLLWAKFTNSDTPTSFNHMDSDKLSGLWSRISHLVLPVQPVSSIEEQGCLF
# Chain of Epidermal growth factor receptor (Homo sapiens) (P00533 whole entry, looked up): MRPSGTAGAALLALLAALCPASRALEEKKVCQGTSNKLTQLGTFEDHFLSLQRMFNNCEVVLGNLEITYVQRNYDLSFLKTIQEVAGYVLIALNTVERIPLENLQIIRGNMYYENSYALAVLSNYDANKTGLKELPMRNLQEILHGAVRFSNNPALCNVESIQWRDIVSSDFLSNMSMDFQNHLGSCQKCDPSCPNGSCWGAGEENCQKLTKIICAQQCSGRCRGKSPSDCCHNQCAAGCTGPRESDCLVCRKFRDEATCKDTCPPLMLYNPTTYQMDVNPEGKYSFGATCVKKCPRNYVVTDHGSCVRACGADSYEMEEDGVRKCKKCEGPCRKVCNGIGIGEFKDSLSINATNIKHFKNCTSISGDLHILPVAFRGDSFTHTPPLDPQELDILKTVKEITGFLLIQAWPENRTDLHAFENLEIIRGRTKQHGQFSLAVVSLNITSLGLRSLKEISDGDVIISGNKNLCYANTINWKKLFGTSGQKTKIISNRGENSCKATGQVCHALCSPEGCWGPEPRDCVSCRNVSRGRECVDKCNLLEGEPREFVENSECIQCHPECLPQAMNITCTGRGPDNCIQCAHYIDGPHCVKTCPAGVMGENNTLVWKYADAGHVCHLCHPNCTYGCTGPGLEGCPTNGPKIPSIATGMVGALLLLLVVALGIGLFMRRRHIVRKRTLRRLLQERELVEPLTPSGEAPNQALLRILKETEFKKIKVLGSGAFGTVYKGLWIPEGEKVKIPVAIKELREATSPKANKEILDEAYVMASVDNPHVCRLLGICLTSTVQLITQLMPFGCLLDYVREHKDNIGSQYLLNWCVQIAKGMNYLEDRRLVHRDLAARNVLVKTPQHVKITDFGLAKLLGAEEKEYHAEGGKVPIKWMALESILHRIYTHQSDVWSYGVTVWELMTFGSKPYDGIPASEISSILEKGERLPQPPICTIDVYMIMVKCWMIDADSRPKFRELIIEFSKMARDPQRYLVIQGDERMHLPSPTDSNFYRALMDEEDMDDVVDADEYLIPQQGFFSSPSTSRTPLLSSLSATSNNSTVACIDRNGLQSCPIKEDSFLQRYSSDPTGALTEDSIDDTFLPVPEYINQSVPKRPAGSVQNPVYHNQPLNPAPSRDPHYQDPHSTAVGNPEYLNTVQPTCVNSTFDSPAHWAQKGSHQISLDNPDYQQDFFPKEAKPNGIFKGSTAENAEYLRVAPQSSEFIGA
# Chain of Dickkopf-related protein 1 (Homo sapiens) (O94907 whole entry, looked up): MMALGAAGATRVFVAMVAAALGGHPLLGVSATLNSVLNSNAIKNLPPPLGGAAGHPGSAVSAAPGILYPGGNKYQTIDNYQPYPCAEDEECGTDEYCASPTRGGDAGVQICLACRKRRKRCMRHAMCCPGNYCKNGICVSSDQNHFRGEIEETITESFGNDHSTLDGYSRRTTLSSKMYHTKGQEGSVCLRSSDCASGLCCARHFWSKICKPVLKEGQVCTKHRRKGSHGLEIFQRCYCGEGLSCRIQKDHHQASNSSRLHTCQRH
# Chain of Fibroblast growth factor 10 (Homo sapiens) (O15520 whole entry, looked up): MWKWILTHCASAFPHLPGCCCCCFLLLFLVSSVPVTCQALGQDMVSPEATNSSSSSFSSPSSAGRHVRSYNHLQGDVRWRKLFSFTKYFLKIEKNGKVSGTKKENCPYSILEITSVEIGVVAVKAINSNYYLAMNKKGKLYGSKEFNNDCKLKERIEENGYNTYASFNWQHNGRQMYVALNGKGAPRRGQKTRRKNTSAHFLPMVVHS
# Chain of Neurogenic locus notch homolog protein 3 (Homo sapiens) (Q9UM47 whole entry, looked up): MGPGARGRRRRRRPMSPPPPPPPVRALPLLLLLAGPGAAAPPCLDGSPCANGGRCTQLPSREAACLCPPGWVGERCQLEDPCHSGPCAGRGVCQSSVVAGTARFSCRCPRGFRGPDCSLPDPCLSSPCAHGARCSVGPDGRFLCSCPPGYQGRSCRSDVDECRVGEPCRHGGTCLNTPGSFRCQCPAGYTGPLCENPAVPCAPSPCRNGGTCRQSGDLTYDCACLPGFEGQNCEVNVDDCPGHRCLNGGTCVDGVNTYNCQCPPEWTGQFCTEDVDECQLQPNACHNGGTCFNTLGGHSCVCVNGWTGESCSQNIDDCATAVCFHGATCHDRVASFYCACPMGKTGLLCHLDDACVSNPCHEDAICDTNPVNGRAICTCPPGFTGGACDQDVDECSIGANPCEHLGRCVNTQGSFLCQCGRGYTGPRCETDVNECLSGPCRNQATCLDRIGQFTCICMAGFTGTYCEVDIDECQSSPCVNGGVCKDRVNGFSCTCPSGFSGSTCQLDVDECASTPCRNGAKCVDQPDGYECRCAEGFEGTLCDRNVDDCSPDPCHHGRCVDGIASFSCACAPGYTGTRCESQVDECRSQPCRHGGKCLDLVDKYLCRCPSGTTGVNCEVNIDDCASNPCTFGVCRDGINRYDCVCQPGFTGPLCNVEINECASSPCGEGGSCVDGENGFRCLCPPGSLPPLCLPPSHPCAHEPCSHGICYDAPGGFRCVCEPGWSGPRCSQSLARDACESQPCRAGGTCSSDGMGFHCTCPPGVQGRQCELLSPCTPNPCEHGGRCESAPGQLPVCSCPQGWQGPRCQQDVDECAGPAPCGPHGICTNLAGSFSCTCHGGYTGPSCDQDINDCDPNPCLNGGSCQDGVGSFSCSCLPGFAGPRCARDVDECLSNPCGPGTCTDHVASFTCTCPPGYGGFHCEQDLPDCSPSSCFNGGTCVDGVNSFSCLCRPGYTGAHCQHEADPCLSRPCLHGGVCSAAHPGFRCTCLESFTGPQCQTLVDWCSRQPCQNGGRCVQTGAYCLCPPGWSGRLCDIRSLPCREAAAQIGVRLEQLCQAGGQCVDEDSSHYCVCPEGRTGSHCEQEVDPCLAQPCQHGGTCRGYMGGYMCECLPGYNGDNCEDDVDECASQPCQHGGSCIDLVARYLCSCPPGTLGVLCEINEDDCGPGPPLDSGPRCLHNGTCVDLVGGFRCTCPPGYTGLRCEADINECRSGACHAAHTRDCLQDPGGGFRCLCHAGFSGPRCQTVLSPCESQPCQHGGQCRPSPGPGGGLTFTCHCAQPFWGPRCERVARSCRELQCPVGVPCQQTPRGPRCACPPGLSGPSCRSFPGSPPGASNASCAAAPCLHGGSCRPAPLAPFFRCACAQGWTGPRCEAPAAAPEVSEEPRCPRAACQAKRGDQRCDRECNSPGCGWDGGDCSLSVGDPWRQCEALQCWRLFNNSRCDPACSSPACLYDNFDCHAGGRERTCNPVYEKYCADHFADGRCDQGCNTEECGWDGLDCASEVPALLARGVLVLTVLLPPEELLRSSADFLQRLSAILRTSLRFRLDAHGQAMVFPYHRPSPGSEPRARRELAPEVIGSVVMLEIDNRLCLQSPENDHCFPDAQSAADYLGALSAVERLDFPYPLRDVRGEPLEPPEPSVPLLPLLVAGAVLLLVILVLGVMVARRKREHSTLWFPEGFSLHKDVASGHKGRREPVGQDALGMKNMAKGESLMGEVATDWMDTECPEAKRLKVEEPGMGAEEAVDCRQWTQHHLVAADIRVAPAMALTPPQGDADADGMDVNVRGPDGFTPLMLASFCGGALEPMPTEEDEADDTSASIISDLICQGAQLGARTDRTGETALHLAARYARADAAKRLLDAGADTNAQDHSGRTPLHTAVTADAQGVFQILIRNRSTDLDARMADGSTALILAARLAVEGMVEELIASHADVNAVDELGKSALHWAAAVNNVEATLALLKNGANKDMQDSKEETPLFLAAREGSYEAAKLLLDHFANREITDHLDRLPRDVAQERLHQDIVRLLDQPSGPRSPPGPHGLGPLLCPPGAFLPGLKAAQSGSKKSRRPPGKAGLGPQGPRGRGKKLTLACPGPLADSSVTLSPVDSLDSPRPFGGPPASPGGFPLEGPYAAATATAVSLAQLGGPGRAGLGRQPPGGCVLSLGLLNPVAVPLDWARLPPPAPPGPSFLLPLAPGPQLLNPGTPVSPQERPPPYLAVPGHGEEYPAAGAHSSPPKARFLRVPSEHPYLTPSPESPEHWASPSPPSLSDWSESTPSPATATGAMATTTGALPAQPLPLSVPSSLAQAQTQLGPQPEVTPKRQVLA
# Chain of Follistatin-related protein 3 (Homo sapiens) (O95633 whole entry, looked up): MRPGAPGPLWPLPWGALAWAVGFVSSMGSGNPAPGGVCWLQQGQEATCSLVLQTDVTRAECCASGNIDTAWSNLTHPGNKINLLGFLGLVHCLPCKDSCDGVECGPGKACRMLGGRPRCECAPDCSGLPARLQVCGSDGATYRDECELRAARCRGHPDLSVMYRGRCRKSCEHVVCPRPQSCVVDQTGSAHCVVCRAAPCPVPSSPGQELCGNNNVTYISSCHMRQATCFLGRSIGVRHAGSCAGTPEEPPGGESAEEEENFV
SMILES,composite z-score [1],z-score [2],z-score [3],z-score [4],composite z-score [5],z-score [6],composite z-score [7],composite z-score [8],composite z-score [9],composite z-score [10],composite z-score [11],composite z-score [12],composite z-score [13],z-score [14],composite z-score [15],composite z-score [16],composite z-score [17],composite z-score [18],composite z-score [19],composite z-score [20]
COc1cc(NN2C(C(O)c3ccco3)C=CC3C(=O)N(C)C(=O)C32)cc(OC)c1OC (stereo not given),0.865,-0.0402 (inactive),1.06 (inactive),0.462 (inactive),0.873,-1.87 (inactive),0.413,0.382,-0.254,0.232,1.5,0.88,0.469,0.579 (inactive),0.138,1.1,-0.169,0.0253,0.216,0.752
[N-]=[N+]=NCc1ccccc1[C@H]1OC(c2ccc(OCCCO)cc2)=N[C@@]1(Cc1ccccc1N=[N+]=[N-])C(=O)NCC(O)CO (stereo not given in full),1.54,-0.527 (inactive),-0.451 (inactive),0.134 (inactive),3.52,-0.221 (inactive),0.0511,0.0758,1.09,0.0201,1.12,0.33,0.873,0.451 (inactive),0.903,1.13,-0.186,0.681,-0.308,0.317
COc1ccc(CCNC(=O)[C@@]2(c3ccc([N+](=O)[O-])cc3)CC(=O)N(C3CCCCC3)[C@@H]2c2ccc(CO)cc2)cc1,1.29,0.812 (inactive),-0.501 (inactive),0.361 (inactive),2.75,1.3 (inactive),0.157,-0.23,0.627,-0.0452,0.54,0.701,0.806,-0.134 (inactive),0.525,1,-0.155,0.211,0.214,0.249
CC(C)N1CC=CC23O[C@@H]4C=CCCOC(=O)C4[C@H]2C(=O)N(CCCO)[C@@H]3C1=O (stereo not given in full),0.521,-0.198 (inactive),-0.861 (inactive),-0.824 (inactive),2.1,2.83 (inactive),-0.215,-0.0322,0.236,-0.226,0.415,-0.137,0.0009,-1.38 (inactive),-0.264,-0.322,-1.07,-0.317,-0.183,0.864
COc1cc(NN2C(C(O)c3ccc(N(C)C)cc3)C=CC3C(=O)N(c4ccccc4)C(=O)C32)cc(OC)c1OC (stereo not given),0.824,0.146 (inactive),-0.424 (inactive),-0.363 (inactive),1.4,-1.58 (inactive),0.473,-0.308,0.544,0.0955,0.101,1.16,1.13,-0.859 (inactive),0.513,0.765,-0.038,0.455,-0.335,1.67
